Reference: the supplement of paper PMC6992640
± gives the standard deviation of the averaged measurements.

Tests used:
Experiment in all cases: cell viability (% of vehicle); higher = less cytotoxic
Details in all cases: 10 µM; 72 h
HCI01 = test system: HCI01 (cells of a triple-negative basal-like breast cancer xenograft)
HCI03 = test system: HCI03 (cells of an ER-positive luminal breast cancer xenograft)
HCI09 = test system: HCI09 (cells of a triple-negative luminal androgen receptor type breast cancer xenograft)
HCI11 = test system: HCI11 (cells of an ER-positive luminal breast cancer xenograft)
HCI13 = test system: HCI13 (cells of an ER-positive luminal breast cancer xenograft)
HCI16 = test system: HCI16 (cells of a triple-negative basal-like breast cancer xenograft)
UCD52 = test system: UCD52 (cells of a triple-negative basal-like breast cancer xenograft)
WHIM2 = test system: WHIM2 (cells of a triple-negative basal-like breast cancer xenograft)
WHIM30 = test system: WHIM30 (cells of a triple-negative basal-like breast cancer xenograft)
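Also: PDX cells carrying CMV promoter-driven luciferase, viability read as total photon flux per second by IVIS imaging following D-luciferin, vehicle control 0.1% DMSO.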

| Compound | cell viability (HCI01) | cell viability (HCI03) | cell viability (HCI09) | cell viability (HCI11) | cell viability (HCI13) | cell viability (HCI16) | cell viability (UCD52) | cell viability (WHIM2) | cell viability (WHIM30) |
| --- | --- | --- | --- | --- | --- | --- | --- | --- | --- |
| C[N+]1(C)C2CCC1CC(OC(=O)C(O)c1ccccc1)C2.[Br-] (stereo not drawn) [Homatropine Methylbromide] | 96.2 ± 1.2 | 97.6 | 89.8 ± 18 | 85.9 | 105 ± 5 | 114 | 104 ± 1.8 | 112 ± 8 | 50.8 ± 2.7 |
| CC(C)NCC(O)c1ccc(NS(C)(=O)=O)cc1.Cl (stereo not drawn) [Sotalol hydrochloride] | 102 ± 11 | 150 | 109 ± 2.9 | 111 | 126 ± 18 | 144 | 116 ± 4.6 | 110 ± 5.1 | 118 ± 2.6 |
| CCCC(CCC)C(=O)O.CCCC(CCC)C(=O)[O-].[Na+] [Divalproex Sodium] | 112 ± 1.5 | 116 | 96.4 ± 23 | 111 | 114 ± 41 | 94.5 | 86.1 ± 2.9 | 80.1 ± 16 | 90.4 ± 14 |
| O=C(NC(Cc1cc(=O)[nH]c2ccccc12)C(=O)O)c1ccc(Cl)cc1 (stereo not drawn) [Rebamipide] | 92.4 ± 31 | 129 | 88.63 ± 0.71 | 97 | 117 ± 5.6 | 102 | 100 ± 6.4 | 86.2 ± 10 | 115 ± 8.9 |
| Cc1ccc(-n2[nH]c(C)c(NN=C3C=CC=C(c4cccc(C(=O)O)c4)C3=O)c2=O)cc1C.NCCO.NCCO [Eltrombopag Olamine] | 82.7 ± 71 | 79.3 | 26.4 ± 4 | 71 | 43.8 ± 1.1 | 119 | 76.8 ± 6.6 | 36.8 ± 0.9 | 104 ± 17 |
| CCc1ccc(CCOc2ccc(CC3SC(=O)NC3=O)cc2)nc1 (stereo not drawn) [Pioglitazone] | 93 ± 44 | 118 | 123 ± 30 | 104 | 135 ± 16 | 133 | 106 ± 8.1 | 106 ± 21 | 171 ± 1.9 |
| CC(C)c1nc(CN(C)C(=O)NC(CCN2CCOCC2)C(=O)NC(CCC(Cc2ccccc2)NC(=O)OCc2cncs2)Cc2ccccc2)cs1 (stereo not drawn) [Cobicistat (GS-9350)] | 83.3 ± 3.6 | 74.2 | 53.3 ± 17 | 52.3 | 64.4 ± 11 | 128 | 67 ± 4.4 | 78.1 ± 3.2 | 96.6 ± 3.7 |
| O=C(O)C1=COC(OC2OC(CO)C(O)C(O)C2O)C2C(CO)=CCC12 (stereo not drawn) [Geniposidic acid] | 99.5 ± 9.7 | 150 | 93.7 ± 17 | 95.6 | 107 ± 12 | 110 | 99.8 ± 10 | 94.3 ± 6 | 143.2 ± 0.61 |
| NS(=O)(=O)NCC/N=C1\NON\C1=C(\N=O)Nc1ccc(F)c(Br)c1 | 105 ± 6.8 | 99 | 35 ± 8.5 | 96.4 | 66.5 ± 1.4 | 112 | 57.5 ± 3.6 | 88.9 ± 9.7 | 96.2 ± 6 |
| CS(=O)(=O)OCCCCOS(C)(=O)=O [Busulfan] | 99.951 ± 0.028 | 115 | 117 ± 7.2 | 105 | 109 ± 4.9 | 108 | 81.4 ± 3.8 | 97.6 ± 4 | 143 ± 10 |
| CN(Cc1cc(Br)cc(Br)c1N)C1CCCCC1.Cl [Bromhexine HCl] | 95.8 ± 14 | 86.3 | 93 ± 6 | 96.3 | 64.9 ± 2.5 | 106 | 73.8 ± 6.8 | 44.5 ± 15 | 108 ± 3.3 |
| CN1C(C(=O)Nc2ccccn2)=C(O)c2sc(Cl)cc2S1(=O)=O [Lornoxicam] | 95.2 ± 8.9 | 111 | 84.7 ± 25 | 85.6 | 82.4 ± 9.6 | 98.4 | 86.2 ± 5.5 | 112 ± 2.6 | 99.1 ± 6.5 |
| O=C([O-])Cc1ccccc1Nc1c(Cl)cccc1Cl.[K+] [Diclofenac Potassium] | 117 ± 9.3 | 106 | 100 ± 24 | 100 | 65.9 ± 1.7 | 114 | 73.8 ± 2.9 | 109 ± 28 | 117 ± 39 |
| COC(=O)C1=C(C#N)NC(C)=C(C(=O)OC(C)C)C1c1cccc([N+](=O)[O-])c1 (stereo not drawn) [Nilvadipine] | 112 ± 8.1 | 125 | 77 ± 4.5 | 85.7 | 138 ± 29 | 101 | 70.2 ± 1.1 | 116 ± 12 | 83.4 ± 10 |
| Cl.c1ccc(CN(CC2=NCCN2)c2ccccc2)cc1 [Antazoline HCl] | 133.9 ± 0.91 | 123 | 103 ± 1.1 | 119 | 109 ± 9.2 | 144 | 66.7 ± 18 | 92.52 ± 0.86 | 102 ± 8.3 |
| NCC1OC(OC2C(N)CC(N)C(OC3OC(CO)C(O)C(N)C3O)C2O)C(O)C(O)C1O.O=S(=O)(O)O (stereo not drawn) [Kanamycin Sulfate] | 106 ± 5.6 | 92.9 | 90.5 ± 16 | 96.7 | 120 ± 31 | 86.8 | 81.5 ± 0.83 | 80.1 ± 15 | 95.8 ± 11 |
| CC1(C(=O)[O-])CCC2(C)CCC3(C)C(=CC(=O)C4C5(C)CCC(OC(=O)CCC(=O)[O-])C(C)(C)C5CCC43C)C2C1.[Na+].[Na+] (stereo not drawn) [Carbenoxolone disodium] | 84.3 ± 8 | 122 | 89.2 ± 4.5 | 103 | 129 ± 87 | 108 | 82.3 ± 1.7 | 108 ± 11 | 97.9 ± 2.5 |
| CC1(C)SC2C(NC(=O)C(NC(=O)N3CCN(S(C)(=O)=O)C3=O)c3ccccc3)C(=O)N2C1C(=O)O.[Na] (stereo not drawn) [Mezlocillin Sodium] | 143 ± 62 | 142 | 104 ± 10 | 102 | 89.7 ± 3.6 | 123 | 105 ± 1.2 | 107 ± 20 | 103 ± 9.4 |
| CC12CCC3c4ccc(OC(=O)c5ccccc5)cc4CCC3C1CCC2O (stereo not drawn) [Estradiol Benzoate] | 123.5 ± 0.41 | 131 | 79.7 ± 1.4 | 84.7 | 191 ± 13 | 126 | 83.6 ± 14 | 132 ± 29 | 138 ± 13 |

| Compound | cell viability (HCI01) | cell viability (HCI03) | cell viability (HCI09) | cell viability (HCI11) | cell viability (HCI13) | cell viability (HCI16) | cell viability (UCD52) | cell viability (WHIM2) | cell viability (WHIM30) |
| --- | --- | --- | --- | --- | --- | --- | --- | --- | --- |
| O=C(O)C=Cc1ccc(Cn2ccnc2)cc1 [Ozagrel] | 95.1 ± 6.6 | 145 | 90.9 ± 16 | 106 | 116 ± 6.6 | 98.4 | 88 ± 3.2 | 97.8 ± 2.4 | 87.2 ± 20 |
| Cn1c(=O)c2c(ncn2CC(O)CO)n(C)c1=O (stereo not drawn) [Dyphylline] | 98.4 ± 7.5 | 122 | 98 ± 15 | 114 | 117 ± 14 | 85.9 | 90.2 ± 3.7 | 104 ± 1.1 | 119 ± 24 |
| CN1CCN(c2c(F)cc3c(=O)c(C(=O)O)cn4c3c2OCN4C)CC1 [Marbofloxacin] | 99.12 ± 0.67 | 99.3 | 69.9 ± 9 | 138 | 129 ± 17 | 114 | 136 ± 18 | 75.5 ± 2.6 | 148 ± 30 |
| C=C[C@]1(C)C[C@@H](OC(=O)CSC2C[C@H]3CC[C@@H](C2)N3C)[C@]2(C)[C@H](C)CC[C@]3(CCC(=O)[C@H]32)[C@@H](C)[C@@H]1O (stereo partly drawn) [Retapamulin] | 73.5 ± 21 | 113 | 83.2 ± 3.2 | 93.3 | 111 ± 10 | 109 | 81.8 ± 4.8 | 80.3 ± 5.3 | 146 ± 15 |
| CC(C)(C)NCC(O)COc1nsnc1N1CCOCC1.O=C(O)C=CC(=O)O (stereo not drawn) [Timolol Maleate] | 115.9 ± 0.17 | 116 | 106 ± 5.1 | 107 | 89.5 ± 12 | 120 | 96.4 ± 1.9 | 93.1 ± 15 | 112 ± 6.8 |
| CNS(=O)(=O)Cc1ccc2[nH]cc(CCN(C)C)c2c1.O=C(O)CCC(=O)O [Sumatriptan Succinate] | 89.3 ± 18 | 110 | 89.6 ± 31 | 82.8 | 81.4 ± 5.5 | 120 | 101 ± 13 | 106 ± 18 | 106 ± 4.2 |
| CCCN(CCC)C(=O)C1=Cc2ccc(-c3ccc(C(=O)N4CCCC4)cc3)cc2NC(=N)C1 [Motolimod (VTX-2337)] | 100 ± 41 | 97.5 | 32.1 ± 0.89 | 63.6 | 76.6 ± 7 | 105 | 66 ± 3.8 | 71 ± 15 | 100 ± 12 |
| CC(C)CC(N)=O [Isovaleramide] | 103 ± 22 | 132 | 97.6 ± 3.4 | 98.5 | 104 ± 13 | 94.6 | 99.9 ± 2 | 98.5 ± 13 | 96.1 ± 7.9 |
| Cl.NCCCC(N)(C(=O)O)C(F)F.O (racemic) [DL-α-Difluoromethylornithine (hydrochloride hydrate)] | 94.2 ± 12 | 94 | 92.3 ± 10 | 65.9 | 80.9 ± 5.2 | 99.2 | 85.3 ± 3.9 | 91.9 ± 5.5 | 97.1 ± 3.2 |
| CC(CCC(=O)O)C1CCC2C3C(O)CC4CC(O)CCC4(C)C3CCC12C (stereo not drawn) [Chenodeoxycholic Acid] | 114 ± 38 | 104 | 66 ± 10 | 103 | 41.5 ± 4.3 | 102 | 97.13 ± 0.54 | 115 ± 23 | 146 ± 3.2 |
| CCn1cc(C(=O)O)c(=O)c2cc(F)c(N3CCNCC3)nc21 [Enoxacin (Penetrex)] | 101 ± 5.7 | 144 | 102 ± 13 | 109 | 104 ± 12 | 91 | 79.6 ± 0.81 | 85.5 ± 12 | 98.8 ± 2.7 |
| CCCCN1CCCCC1C(=O)Nc1c(C)cccc1C.Cl (stereo not drawn) [Bupivacaine HCl] | 145 ± 30 | 128 | 104 ± 14 | 120 | 106 ± 2.1 | 169 | 89 ± 16 | 111 ± 7.6 | 117 ± 12 |
| CS(=O)(=O)O.Cc1ccc(N(CC2=NCCN2)c2cccc(O)c2)cc1 [Phentolamine Mesylate] | 112 ± 14 | 116 | 118 ± 7.2 | 112 | 124 ± 11 | 101 | 99.5 ± 6.4 | 93.5 ± 12 | 137 ± 12 |
| Cl.Cl.O=C(O)COCCN1CCN(C(c2ccccc2)c2ccc(Cl)cc2)CC1 (stereo not drawn) [Cetirizine DiHCl] | 111 ± 5.7 | 118 | 98.4 ± 0.98 | 103 | 147 ± 6.2 | 116 | 78.6 ± 6.7 | 90.1 ± 1.9 | 109 ± 7.9 |
| CC1(O)CC(c2nc(-c3ccc4ccc(-c5ccccc5)nc4c3)c3c(N)nccn23)C1 (stereo not drawn) [Linsitinib] | 112 ± 1.2 | 109 | 73.3 ± 39 | 76.3 | 38.6 ± 4 | 127 | 71.6 ± 2.8 | 102 ± 11 | 126 ± 12 |
| CC(C)(C)c1nc(-c2cccc(NS(=O)(=O)c3c(F)cccc3F)c2F)c(-c2ccnc(N)n2)s1 | 118 ± 12 | 125 | 98.9 ± 1.2 | 119 | 187 ± 54 | 73.6 | 122 ± 12 | 116 ± 4.4 | 91.4 ± 15 |
| Cl.Cl.NC(=NCCCCCCN=C(N)N=C(N)Nc1ccc(Cl)cc1)N=C(N)Nc1ccc(Cl)cc1 [Chlorhexidine HCl] | 99.4 ± 3 | 88.3 | 89.7 ± 3 | 76 | 96.44 ± 0.43 | 124 | 92.8 ± 7.6 | 108 ± 4.1 | 82.3 ± 3.8 |
| CS(=O)(=O)O.OC(CCN1CCCCC1)(c1ccccc1)c1ccccc1 [Pridinol Methanesulfonate] | 113 ± 3.7 | 104 | 124 ± 47 | 119 | 92.6 ± 12 | 112 | 86.1 ± 6.1 | 164 ± 89 | 129 ± 10 |
